# Biological target: histone methyltransferase SET domain containing 2 (SETD2) (Homo sapiens, UniProt Q9BYW2)
# Test: primary screen, binary call; higher = more effect of the substance; call rule not given here
# Experimental: The Chemiluminescence assay evaluates SETD2 specific tri -methylation activity towards histone H3K36. The kit consist s of recombinant SETD2, S-adenosylmethionine and a specific H3K36me3 antibody and was performed according to the manufacturer’s protocol (Catalo g- No. 52060, https://bpsbioscience.com/setd2 -chemiluminescent-assay-kit-52060). Values were blank corrected and normalized . Enzymatic activities were calculated relative to the positive control of the kit (full enzymatic activity) and to the known SET doma in inhibitor Sinefungin28 used as negative control (complete enzymatic activity inhibition). Compounds used were diluted in DMSO.
# histone methyltransferase SET domain containing 2 (SETD2), sequence (Q9BYW2 whole entry, looked up, the tested form may be a part): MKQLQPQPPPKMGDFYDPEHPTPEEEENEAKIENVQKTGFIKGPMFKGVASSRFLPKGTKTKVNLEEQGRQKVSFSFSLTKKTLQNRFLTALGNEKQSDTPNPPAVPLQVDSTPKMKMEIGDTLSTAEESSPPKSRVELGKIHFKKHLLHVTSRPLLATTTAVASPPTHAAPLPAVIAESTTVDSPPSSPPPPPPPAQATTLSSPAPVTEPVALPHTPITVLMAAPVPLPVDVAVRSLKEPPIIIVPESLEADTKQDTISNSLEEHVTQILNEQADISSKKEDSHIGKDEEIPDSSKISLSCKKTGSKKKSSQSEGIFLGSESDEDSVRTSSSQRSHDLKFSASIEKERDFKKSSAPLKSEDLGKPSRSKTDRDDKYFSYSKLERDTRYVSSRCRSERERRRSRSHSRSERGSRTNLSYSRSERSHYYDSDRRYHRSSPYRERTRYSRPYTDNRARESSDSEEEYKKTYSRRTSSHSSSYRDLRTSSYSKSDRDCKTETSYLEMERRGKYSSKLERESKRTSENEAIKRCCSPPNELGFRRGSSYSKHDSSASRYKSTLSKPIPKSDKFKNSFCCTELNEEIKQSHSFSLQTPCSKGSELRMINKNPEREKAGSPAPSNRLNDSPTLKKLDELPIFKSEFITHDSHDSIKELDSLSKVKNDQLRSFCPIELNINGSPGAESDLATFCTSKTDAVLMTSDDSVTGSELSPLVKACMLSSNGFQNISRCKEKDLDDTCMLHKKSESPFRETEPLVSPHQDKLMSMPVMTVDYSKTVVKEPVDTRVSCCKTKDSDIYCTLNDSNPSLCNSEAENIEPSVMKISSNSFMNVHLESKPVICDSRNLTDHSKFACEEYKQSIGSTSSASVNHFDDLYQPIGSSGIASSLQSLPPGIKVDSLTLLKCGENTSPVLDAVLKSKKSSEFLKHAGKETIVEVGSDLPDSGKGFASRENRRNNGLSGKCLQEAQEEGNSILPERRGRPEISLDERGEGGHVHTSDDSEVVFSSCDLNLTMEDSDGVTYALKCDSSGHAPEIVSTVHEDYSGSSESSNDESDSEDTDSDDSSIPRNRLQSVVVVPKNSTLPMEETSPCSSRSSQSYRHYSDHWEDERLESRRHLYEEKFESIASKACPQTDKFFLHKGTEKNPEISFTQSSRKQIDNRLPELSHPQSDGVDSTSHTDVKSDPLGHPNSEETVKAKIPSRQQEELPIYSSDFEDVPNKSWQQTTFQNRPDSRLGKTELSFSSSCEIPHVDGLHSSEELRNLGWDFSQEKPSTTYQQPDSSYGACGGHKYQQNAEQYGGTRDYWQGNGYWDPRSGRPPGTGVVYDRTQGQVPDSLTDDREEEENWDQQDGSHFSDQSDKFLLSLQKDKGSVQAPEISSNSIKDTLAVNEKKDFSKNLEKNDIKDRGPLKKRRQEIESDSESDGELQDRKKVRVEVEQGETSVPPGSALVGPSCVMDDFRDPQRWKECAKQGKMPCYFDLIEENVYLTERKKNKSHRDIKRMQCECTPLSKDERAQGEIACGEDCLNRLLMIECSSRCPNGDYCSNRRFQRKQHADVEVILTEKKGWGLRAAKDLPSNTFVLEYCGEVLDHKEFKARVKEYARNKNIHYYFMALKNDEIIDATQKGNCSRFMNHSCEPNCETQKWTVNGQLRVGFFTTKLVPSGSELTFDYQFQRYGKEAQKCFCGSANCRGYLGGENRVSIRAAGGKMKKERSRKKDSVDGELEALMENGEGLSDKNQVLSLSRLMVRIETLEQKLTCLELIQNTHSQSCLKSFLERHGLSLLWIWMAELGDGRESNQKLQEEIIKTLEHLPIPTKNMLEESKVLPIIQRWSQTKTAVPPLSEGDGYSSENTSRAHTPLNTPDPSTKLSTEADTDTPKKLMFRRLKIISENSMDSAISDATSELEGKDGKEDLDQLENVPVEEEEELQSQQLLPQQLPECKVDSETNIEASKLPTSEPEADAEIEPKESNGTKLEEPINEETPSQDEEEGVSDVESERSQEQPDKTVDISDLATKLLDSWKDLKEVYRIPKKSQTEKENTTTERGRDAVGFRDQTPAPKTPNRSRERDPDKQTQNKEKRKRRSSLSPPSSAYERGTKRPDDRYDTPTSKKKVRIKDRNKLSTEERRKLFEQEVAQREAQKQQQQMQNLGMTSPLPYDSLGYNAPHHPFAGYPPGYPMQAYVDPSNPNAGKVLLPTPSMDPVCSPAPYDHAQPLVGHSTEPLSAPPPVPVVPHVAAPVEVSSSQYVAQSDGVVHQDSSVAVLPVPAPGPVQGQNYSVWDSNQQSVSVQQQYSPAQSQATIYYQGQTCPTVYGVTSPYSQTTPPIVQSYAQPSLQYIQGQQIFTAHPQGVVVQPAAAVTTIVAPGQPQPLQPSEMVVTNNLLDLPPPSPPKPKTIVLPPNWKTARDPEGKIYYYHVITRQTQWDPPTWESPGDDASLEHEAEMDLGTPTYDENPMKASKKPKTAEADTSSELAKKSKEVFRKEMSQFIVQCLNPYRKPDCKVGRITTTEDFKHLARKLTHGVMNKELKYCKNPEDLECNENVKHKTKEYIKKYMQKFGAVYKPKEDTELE
row,SMILES,SETD2
1,N#Cc1ccc2ncsc2c1,0 (inactive)
2,Oc1ccc(-n2cncn2)cc1,0 (inactive)
3,Nc1nnc(-c2cccs2)[nH]1,0 (inactive)
4,CC(CN)N1CCc2sccc2C1 (stereo not shown),0 (inactive)
5,O=C1CSC(Nc2ccc(F)cc2)=N1,0 (inactive)
6,Cc1cnc(C(F)(F)F)cn1,0 (inactive)
7,Oc1nnc(-c2ccccc2)o1,0 (inactive)
8,O=C1NC(=O)C2(CCc3ccccc32)N1 (stereo not shown),0 (inactive)
9,c1ccc2oc(C3CCCNC3)nc2c1 (stereo not shown),0 (inactive)
10,COc1ccc(C2=CCNCC2)cc1,0 (inactive)
11,Fc1ccc2c(C3CCNCC3)c[nH]c2c1,0 (inactive)
12,CC(=O)c1ccc2c(c1)CNCC2,0 (inactive)
13,O=c1[nH]ncc2c1oc1ccccc12,0 (inactive)
14,c1ccc2c(N3CCNCC3)ccnc2c1,0 (inactive)
15,Cn1c(CO)nc2ccccc21,0 (inactive)
16,CS(=O)(=O)c1ccc(OC(F)(F)F)cc1,0 (inactive)
17,c1cnc2c(c1)NCCC2,0 (inactive)
18,Clc1ccc2nnnn2n1,0 (inactive)
19,Fc1ccc(CC2CCCNC2)cc1 (stereo not shown),0 (inactive)
20,O=C(O)c1cccc(Nc2ncccn2)c1,0 (inactive)

row,SMILES,SETD2
1,O=C1CNCCN1c1ccccc1,0 (inactive)
2,N#Cc1ccc(C(=O)N2CCOCC2)cc1,0 (inactive)
3,Cn1c(N)nc2ccccc21,1 (active)
4,Cc1ccc(CCNc2ccccc2)cn1,0 (inactive)
5,N#CC1CCS(=O)(=O)C1 (stereo not shown),0 (inactive)
6,O=C1CCCc2occc21,0 (inactive)
7,CCCN1C(=O)CC(=O)NC1=S,0 (inactive)
8,Nc1ccc(SC(F)F)cc1,0 (inactive)
9,O=C(O)C1CCCN(C(=O)N2CCCC2)C1 (stereo not shown),0 (inactive)
10,Cc1ccc(C)n1Cc1ccccc1Cl,0 (inactive)
11,Cc1ccc(-c2ccc(O)cc2)cc1,0 (inactive)
12,Nc1ccc(-c2ccccc2)cc1C(=O)O,0 (inactive)
13,COc1ccccc1CC1CCNCC1.Cl,0 (inactive)
14,CCc1ccc(NC2=NCCCS2)cc1,0 (inactive)
15,O=C(Nc1ccccc1)C1CC1,0 (inactive)
16,Oc1ccccc1N1CCCCC1,0 (inactive)
17,Oc1ccc(C2CCNCC2)cc1,0 (inactive)
18,CCc1nccn1CC(=O)O,0 (inactive)
19,O=C1CCN(c2ccccn2)CC1,0 (inactive)
20,CS(=O)(=O)c1ccc(N2CCNCC2)cc1,0 (inactive)

# Source: article PMC8159961, “Exploring protein hotspots by optimized fragment pharmacophores” (Nature Communications, 2021)
